About 7,900 targets were measured; listed, in parts, are those with a hit and a random draw of the rest. About 0.6% of all pairs of compound and target were hits.
How the values were obtained:
Test in all cases: log2 fold change, soluble protein after heating vs DMSO (PISA); higher = thermal stabilisation; K562 cells, 10 uM, 30 min; active = over 0.2 and 3.5 SD of the protein, either way, in both replicates (recomputed)
[1] = compound: Cc1ccc(NC(=O)c2ccc(CN3CC[C@H](N(C)C)C3)c(C(F)(F)F)c2)cc1Nc1nccc(-c2cncnc2)n1 [bafetinib]
Outline: (§1)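 Thermal stability values are relative to control samples and come from duplicates. They are expressed as log2 fold changes. For measurement, K562 cells (2×10^6 cells/mL) received 10 μM compound for 30 min, and aliquots were heated for 3 min over 48°C-58°C, pooled, and extracted at 4°C in PBS with 0.5% NP-40. Soluble protein, the supernatant after 21,000xg for 90 min, was quantified by TMTpro 16plex LC-MS/MS with equalised channel sums.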

[2] = compound: Cc1cccc(CC(=O)N2CCc3c2ccc(-c2cn(C)c4ncnc(N)c24)c3F)n1
Outline: as §1

[3] = compound: Cc1cn(-c2cc(NC(=O)c3ccc(C)c(Nc4nccc(-c5cccnc5)n4)c3)cc(C(F)(F)F)c2)cn1 [nilotinib]
Outline: as §1

[4] = compound: Cc1nc(Nc2n[nH]c3c2CN(C(=O)N[C@H](CN(C)C)c2ccccc2)C3(C)C)c2sccc2n1
Outline: as §1

[5] = compound: Cc1nc(Nc2ncc(C(=O)Nc3c(C)cccc3Cl)s2)cc(N2CCN(CCO)CC2)n1 [dasatinib]
Outline: as §1

[6] = compound: Cc1ncc(-c2ccnc(Nc3ccc(S(C)(=O)=O)cc3)n2)n1C(C)C
Outline: as §1

[7] = compound: Cn1cc(-c2ccc3c(c2)CCN3C(=O)Cc2cccc(C(F)(F)F)c2)c2c(N)ncnc21
Outline: as §1

[8] = compound: Cn1cc(-c2ccc3nnc(C(F)(F)c4ccc5ncccc5c4)n3n2)cn1
Outline: as §1

[9] = compound: Cn1cncc1[C@@](N)(c1ccc(Cl)cc1)c1ccc2c(c1)c(-c1cccc(Cl)c1)cc(=O)n2C [tipifarnib]
Outline: as §1

[10] = compound: FC(F)(F)c1ccc(/C=C/c2nc(COc3ccc(CCCCn4ccnn4)cc3)co2)cc1 [mubritinib]
Outline: as §1

[11] = compound: NC(=O)Nc1cc(-c2cccc(F)c2)sc1C(=O)N[C@H]1CCCNC1
Outline: as §1

[12] = compound: NC(=O)c1cnc(N[C@@H]2CCCC[C@@H]2N)nc1Nc1cccc(-n2nccn2)c1
Outline: as §1

[13] = compound: NC1(c2ccc(-c3nc4ccn5c(=O)[nH]nc5c4cc3-c3ccccc3)cc2)CCC1
Outline: as §1

[14] = compound: NCC(=O)Nc1ccc(-n2nc(C(F)(F)F)cc2-c2ccc3c(ccc4ccccc43)c2)cc1
Outline: as §1

[15] = compound: Nc1ccccc1NC(=O)c1ccc(CNC(=O)OCc2cccnc2)cc1 [entinostat]
Outline: as §1

[16] = compound: O=C(CCCCCCC(=O)Nc1ccccc1)NO [vorinostat]
Outline: as §1

[17] = compound: O=C(CCCCCCNC(=O)c1cnc(N(c2ccccc2)c2ccccc2Cl)nc1)NO [citarinostat]
Outline: as §1

[18] = compound: O=C(O)c1ccc2c(c1)nc(Nc1cccc(Cl)c1)c1ccncc12 [silmitasertib]
Outline: as §1

[19] = compound: O=C1NC(=O)C(c2cnc3ccccn23)=C1c1cn2c3c(cc(F)cc13)CN(C(=O)N1CCCCC1)CC2
Outline: as §1

[20] = compound: c1cc(OCCN2CCCCC2)cc(-c2n[nH]c3ccc(-c4nnc[nH]4)cc23)c1
Outline: as §1

Measured: log2 fold change

FDPS (UniProt P14324)
inactive: [1] 0.057 | [2] 0.204 | [3] -0.156 | [4] 0.035 | [5] -0.392 | [6] -0.027 | [7] 0.209 | [8] 0.441 | [9] -0.258 | [10] 0.39 | [11] 0.009 | [12] -0.136 | [13] -0.48 | [14] -0.14 | [15] 0.001 | [16] 0.215 | [17] 0.142 | [18] -0.108 | [19] -0.026 | [20] -0.069

HDAC1 (UniProt Q13547)
active: [16] 1.79 | [17] 1.52
inactive: [1] 0.306 | [2] -0.046 | [3] -0.023 | [4] -0.021 | [5] -0.091 | [6] -0.055 | [7] -0.002 | [8] -0.009 | [9] -0.078 | [10] -0.025 | [11] -0.015 | [12] 0.128 | [13] -0.017 | [14] 0.006 | [18] 0.06 | [19] -0.03 | [20] 0.003

GNL3 (UniProt Q9BVP2)
UniProt Q9BVP2, sequence (Q9BVP2 whole entry, looked up): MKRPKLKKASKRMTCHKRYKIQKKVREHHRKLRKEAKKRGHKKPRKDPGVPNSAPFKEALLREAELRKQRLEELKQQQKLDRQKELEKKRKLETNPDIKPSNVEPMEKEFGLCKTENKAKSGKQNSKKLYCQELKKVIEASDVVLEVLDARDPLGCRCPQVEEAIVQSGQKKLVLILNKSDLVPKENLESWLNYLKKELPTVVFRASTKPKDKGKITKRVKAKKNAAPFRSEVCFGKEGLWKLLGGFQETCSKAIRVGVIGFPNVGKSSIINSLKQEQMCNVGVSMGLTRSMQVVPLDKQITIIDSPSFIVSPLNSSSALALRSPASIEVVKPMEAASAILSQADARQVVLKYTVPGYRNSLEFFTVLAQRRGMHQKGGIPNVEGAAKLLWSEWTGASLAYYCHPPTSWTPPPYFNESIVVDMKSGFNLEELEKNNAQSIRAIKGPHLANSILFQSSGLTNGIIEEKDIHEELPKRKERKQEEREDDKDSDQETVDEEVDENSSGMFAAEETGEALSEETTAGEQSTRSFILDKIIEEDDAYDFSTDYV
inactive: [1] -0.038 | [2] -0.078 | [3] -0.007 | [4] 0.011 | [5] -0.031 | [6] 0.056 | [7] 0.069 | [10] 0.134 | [11] 0.08 | [12] -0.061 | [13] -0.098 | [14] -0.088 | [15] -0.069 | [16] -0.131 | [17] 0.134 | [18] -0.066 | [19] -0.027 | [20] 0.041

GTPBP6 (UniProt O43824)
active: [1] -0.706
inactive: [2] -0.072 | [3] 0.13 | [4] 0.069 | [5] 0.028 | [6] -0.042 | [7] 0.057 | [8] 0.042 | [10] 0.058 | [11] -0.052 | [12] -0.066 | [13] 0.017 | [14] -0.003 | [15] -0.019 | [16] -0.1 | [17] 0.093 | [18] -0.115 | [19] 0.086 | [20] -0.011

FASTKD1 (UniProt Q53R41)
inactive: [1] 0.098 | [2] -0.021 | [3] -0.183 | [5] -0.168 | [6] -0.053 | [7] 0.217 | [8] -0.064 | [11] 0.046 | [12] -0.014 | [14] 0.033 | [15] -0.019 | [16] 0.018 | [17] -0.055 | [19] -0.12 | [20] 0.046
active: [4] 0.54

ICMT (UniProt O60725)
UniProt O60725, sequence (O60725 whole entry, looked up): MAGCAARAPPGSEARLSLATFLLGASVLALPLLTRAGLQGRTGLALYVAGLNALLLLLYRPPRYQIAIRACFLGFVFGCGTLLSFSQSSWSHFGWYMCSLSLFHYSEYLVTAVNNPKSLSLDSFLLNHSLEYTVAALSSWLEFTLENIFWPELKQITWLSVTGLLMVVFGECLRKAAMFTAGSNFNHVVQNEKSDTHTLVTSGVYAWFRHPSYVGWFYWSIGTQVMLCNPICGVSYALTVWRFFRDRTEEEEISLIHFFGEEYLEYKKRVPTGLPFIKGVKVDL
inactive: [1] -0.103 | [3] 0.049 | [4] 0.17 | [5] 0.065 | [6] -0.003 | [8] 0.113 | [9] 0.107 | [10] 0.284 | [11] 0.031 | [12] -0.153 | [13] -0.233 | [14] -0.079 | [15] 0.007 | [17] -0.034 | [18] 0.022 | [19] -0.013 | [20] -0.016

GAK (UniProt O14976)
UniProt O14976, sequence (O14976 whole entry, looked up): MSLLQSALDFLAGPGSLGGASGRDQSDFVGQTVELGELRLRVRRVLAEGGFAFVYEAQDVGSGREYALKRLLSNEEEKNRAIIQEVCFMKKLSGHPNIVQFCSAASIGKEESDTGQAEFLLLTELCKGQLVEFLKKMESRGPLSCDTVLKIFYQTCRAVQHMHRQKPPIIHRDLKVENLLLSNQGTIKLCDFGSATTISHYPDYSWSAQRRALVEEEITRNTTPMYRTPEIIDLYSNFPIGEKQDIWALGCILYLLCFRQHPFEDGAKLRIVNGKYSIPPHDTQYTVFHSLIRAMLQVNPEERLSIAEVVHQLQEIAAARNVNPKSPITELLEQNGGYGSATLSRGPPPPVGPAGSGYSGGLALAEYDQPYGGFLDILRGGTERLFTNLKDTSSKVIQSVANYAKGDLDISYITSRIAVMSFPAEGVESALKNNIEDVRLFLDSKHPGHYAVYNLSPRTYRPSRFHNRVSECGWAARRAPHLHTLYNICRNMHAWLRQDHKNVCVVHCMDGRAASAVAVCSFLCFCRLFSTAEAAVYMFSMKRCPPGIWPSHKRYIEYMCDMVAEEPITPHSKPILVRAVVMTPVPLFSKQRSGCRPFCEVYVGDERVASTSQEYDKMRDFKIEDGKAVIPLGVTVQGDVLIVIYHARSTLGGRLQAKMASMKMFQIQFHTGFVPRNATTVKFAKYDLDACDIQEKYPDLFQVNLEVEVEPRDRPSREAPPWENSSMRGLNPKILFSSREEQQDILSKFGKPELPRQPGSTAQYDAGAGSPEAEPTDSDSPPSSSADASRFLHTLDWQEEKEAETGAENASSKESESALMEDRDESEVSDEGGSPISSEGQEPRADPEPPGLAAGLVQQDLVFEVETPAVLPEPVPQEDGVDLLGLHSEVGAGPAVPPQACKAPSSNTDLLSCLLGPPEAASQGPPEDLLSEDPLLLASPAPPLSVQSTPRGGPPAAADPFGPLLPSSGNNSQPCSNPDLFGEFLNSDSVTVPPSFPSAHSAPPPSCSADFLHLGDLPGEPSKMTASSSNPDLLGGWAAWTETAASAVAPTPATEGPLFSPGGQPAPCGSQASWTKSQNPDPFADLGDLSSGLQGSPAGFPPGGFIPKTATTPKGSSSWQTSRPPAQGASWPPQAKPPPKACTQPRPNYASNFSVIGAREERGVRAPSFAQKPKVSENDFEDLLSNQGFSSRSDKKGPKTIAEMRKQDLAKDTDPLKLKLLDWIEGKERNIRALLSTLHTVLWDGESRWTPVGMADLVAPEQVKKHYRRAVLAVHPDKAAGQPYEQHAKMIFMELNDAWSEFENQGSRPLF
inactive: [2] -0.072 | [3] 0.257 | [4] 0.792 | [5] 1.31 | [6] 0.232 | [7] -0.07 | [8] -0.031 | [9] -0.238 | [10] 0.005 | [11] 1.52 | [12] 0.465 | [13] 0.145 | [14] 1.4 | [15] -0.072 | [16] -0.01 | [17] -0.244 | [18] 0.607 | [19] 0.236 | [20] 0.687

IDH3A isoform 2 (UniProt P50213)
inactive: [1] 0.004 | [3] 0 | [4] 0.001 | [6] -0.057 | [7] 0.128 | [12] -0.06

HSPA8 (UniProt E9PN89)
inactive: [1] -0.04 | [2] -0.338 | [3] -0.12 | [4] 0.041 | [6] -0.123 | [7] -0.063 | [9] 0.122 | [10] 0.004 | [11] -0.317 | [12] -0.283 | [13] -0.172 | [14] -0.372 | [15] -0.135 | [16] -0.057 | [17] -0.304 | [18] 0.365 | [19] -0.102 | [20] -0.394

FUNDC1 (UniProt Q8IVP5)
UniProt Q8IVP5, sequence (Q8IVP5 whole entry, looked up): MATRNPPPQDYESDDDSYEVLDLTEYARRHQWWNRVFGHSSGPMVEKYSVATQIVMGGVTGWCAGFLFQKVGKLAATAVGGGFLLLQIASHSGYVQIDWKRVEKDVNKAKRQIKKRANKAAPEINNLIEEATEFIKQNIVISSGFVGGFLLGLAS
inactive: [1] -0.169 | [9] 0 | [10] 0.066 | [11] -0.058 | [13] -0.104 | [15] 0.01 | [18] 0.055

FAT2 (UniProt Q9NYQ8)
inactive: [1] 0.076 | [2] -0.005 | [5] 0.006 | [7] 0.167 | [8] 0.002 | [9] 0.008 | [10] 0.354 | [13] -0.334 | [14] -0.134 | [16] 0.068 | [17] -0.045 | [18] -0.063 | [19] -0.06 | [20] -0.06

GBA2 (UniProt Q9HCG7)
UniProt Q9HCG7, sequence (Q9HCG7 whole entry, looked up): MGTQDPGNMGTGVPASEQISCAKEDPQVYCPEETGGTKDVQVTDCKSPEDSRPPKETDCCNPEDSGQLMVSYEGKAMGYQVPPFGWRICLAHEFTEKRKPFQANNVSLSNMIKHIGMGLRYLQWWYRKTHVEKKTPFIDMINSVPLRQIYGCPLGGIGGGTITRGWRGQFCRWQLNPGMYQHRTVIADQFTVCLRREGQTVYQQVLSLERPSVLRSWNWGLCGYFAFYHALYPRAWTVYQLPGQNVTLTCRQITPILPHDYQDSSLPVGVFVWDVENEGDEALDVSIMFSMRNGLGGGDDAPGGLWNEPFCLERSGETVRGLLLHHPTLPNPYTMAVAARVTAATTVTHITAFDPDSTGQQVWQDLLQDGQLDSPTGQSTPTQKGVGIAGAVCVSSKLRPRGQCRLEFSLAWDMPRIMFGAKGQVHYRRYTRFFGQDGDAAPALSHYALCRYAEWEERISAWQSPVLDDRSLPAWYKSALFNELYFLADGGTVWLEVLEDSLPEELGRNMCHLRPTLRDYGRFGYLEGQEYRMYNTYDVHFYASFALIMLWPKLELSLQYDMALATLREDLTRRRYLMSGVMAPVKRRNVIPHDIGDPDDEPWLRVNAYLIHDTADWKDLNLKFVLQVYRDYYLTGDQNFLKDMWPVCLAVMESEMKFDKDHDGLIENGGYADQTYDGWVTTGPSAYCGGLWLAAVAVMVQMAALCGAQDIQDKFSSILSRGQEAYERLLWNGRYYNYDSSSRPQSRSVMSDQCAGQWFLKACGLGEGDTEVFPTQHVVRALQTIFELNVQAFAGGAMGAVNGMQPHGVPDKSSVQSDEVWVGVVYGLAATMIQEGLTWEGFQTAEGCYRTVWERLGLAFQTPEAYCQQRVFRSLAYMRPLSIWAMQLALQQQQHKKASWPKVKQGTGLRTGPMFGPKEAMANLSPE
inactive: [1] 0.045 | [3] -0.057 | [4] -0.061 | [5] -0.144 | [6] 0.007 | [7] 0.138 | [9] 0.091 | [10] 0.234 | [11] -0.008 | [12] -0.006 | [13] -0.108 | [14] -0.129 | [15] -0.023 | [17] -0.332 | [18] 0.124 | [19] -0.027 | [20] -0.211

IFITM3 (UniProt Q01628)
UniProt Q01628, sequence (Q01628 whole entry, looked up): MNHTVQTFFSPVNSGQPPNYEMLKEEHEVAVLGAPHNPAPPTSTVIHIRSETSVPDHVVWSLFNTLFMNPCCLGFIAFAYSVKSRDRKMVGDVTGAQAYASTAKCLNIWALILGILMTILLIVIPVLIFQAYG
inactive: [1] -0.073 | [3] 0.07 | [4] -0.2 | [5] -0.076 | [6] -0.01 | [7] 0.049 | [8] -0.149 | [9] 0.113 | [10] -0.157 | [11] -0.074 | [12] 0.1 | [13] -0.089 | [14] 0.14 | [15] 0.008 | [17] 0.232 | [18] -0.111 | [19] 0.072 | [20] -0.164

H3-3A (UniProt P84243)
inactive: [1] -0.046 | [3] -0.038 | [4] -0.123 | [5] -0.133 | [6] -0.067 | [7] 0.08 | [9] -0.261 | [10] 0.236 | [11] 0.072 | [13] -0.095 | [14] -0.096 | [15] 0.104 | [17] 0.157 | [18] -0.046 | [20] 0.028

HBZ, A0A494C057
inactive: [1] -0.015 | [3] 0.171 | [4] -0.035 | [6] 0.127 | [10] -0.08 | [13] -0.022 | [17] -0.197 | [18] 0.005 | [20] 0.876

FMR1 (UniProt Q06787)
active: [13] 0.836
inactive: [2] -0.146 | [7] -0.224 | [8] -0.028 | [9] -0.129 | [10] -0.175 | [11] 0.086 | [15] -0.106 | [16] -0.137 | [17] 0.101 | [18] 0.058 | [20] -0.146

FIBP (UniProt O43427)
inactive: [1] -0.096 | [2] -0.093 | [5] -0.201 | [7] 0.118 | [8] -0.06 | [9] -0.029 | [10] 0.134 | [11] -0.018 | [12] 0.023 | [13] 0.011 | [14] -0.117 | [15] -0.005 | [16] -0.067 | [17] 0.297 | [18] -0.05 | [19] -0.031 | [20] -0.106

GPS2 (UniProt Q13227)
UniProt Q13227, sequence (Q13227 whole entry, looked up): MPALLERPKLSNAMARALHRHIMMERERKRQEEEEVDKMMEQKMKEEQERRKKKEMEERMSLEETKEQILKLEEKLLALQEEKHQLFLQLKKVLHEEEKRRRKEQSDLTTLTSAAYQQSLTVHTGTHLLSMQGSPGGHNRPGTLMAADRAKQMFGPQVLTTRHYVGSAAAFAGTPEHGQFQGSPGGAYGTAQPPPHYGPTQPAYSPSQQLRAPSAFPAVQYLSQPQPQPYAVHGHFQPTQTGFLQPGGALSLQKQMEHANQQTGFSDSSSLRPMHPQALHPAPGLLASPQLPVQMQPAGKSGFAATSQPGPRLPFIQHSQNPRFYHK
inactive: [1] -0.157 | [3] 0 | [4] -0.045 | [6] -0.074 | [8] 0.02 | [9] -0.033 | [10] -0.059 | [11] 0.041 | [13] 0.079 | [14] -0.106 | [15] -0.015 | [17] -0.023 | [18] 0.031 | [19] -0.005 | [20] -0.092

HS1BP3 (UniProt Q53T59)
UniProt Q53T59, sequence (Q53T59 whole entry, looked up): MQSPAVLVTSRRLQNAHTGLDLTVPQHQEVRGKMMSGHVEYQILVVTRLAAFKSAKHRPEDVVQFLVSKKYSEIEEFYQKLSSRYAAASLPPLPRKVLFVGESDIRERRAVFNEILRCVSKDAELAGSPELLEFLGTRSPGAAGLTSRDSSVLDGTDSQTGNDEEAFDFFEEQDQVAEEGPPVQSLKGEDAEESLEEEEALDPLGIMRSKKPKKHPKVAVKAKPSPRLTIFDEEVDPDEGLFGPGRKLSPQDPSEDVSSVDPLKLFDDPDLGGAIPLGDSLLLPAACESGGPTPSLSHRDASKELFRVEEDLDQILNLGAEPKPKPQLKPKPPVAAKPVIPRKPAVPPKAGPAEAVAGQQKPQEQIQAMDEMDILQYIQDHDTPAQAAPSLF
inactive: [1] -0.022 | [3] -0.023 | [4] -0.104 | [5] -0.047 | [6] -0.029 | [7] 0.062 | [8] -0.067 | [9] -0.038 | [11] -0.059 | [12] -0.075 | [14] 0.027 | [15] -0.05 | [17] 0.115 | [19] -0.016 | [20] 0.108

FIZ1 (UniProt Q96SL8)
UniProt Q96SL8, sequence (Q96SL8 whole entry, looked up): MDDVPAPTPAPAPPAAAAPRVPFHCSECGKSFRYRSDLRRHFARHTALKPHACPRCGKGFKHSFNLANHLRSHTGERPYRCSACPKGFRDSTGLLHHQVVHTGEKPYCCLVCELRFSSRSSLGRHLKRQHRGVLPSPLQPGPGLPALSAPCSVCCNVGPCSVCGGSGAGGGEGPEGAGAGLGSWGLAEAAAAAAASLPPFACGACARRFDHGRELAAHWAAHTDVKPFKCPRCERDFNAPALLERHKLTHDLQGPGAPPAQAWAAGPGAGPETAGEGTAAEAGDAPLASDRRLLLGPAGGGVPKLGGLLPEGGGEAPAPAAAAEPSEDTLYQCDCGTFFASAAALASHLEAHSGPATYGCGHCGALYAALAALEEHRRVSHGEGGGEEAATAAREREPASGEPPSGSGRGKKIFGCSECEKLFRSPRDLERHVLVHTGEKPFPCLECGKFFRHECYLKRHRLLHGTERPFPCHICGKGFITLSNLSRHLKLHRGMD
inactive: [2] -0.092 | [3] -0.09 | [4] 0.065 | [5] -0.026 | [6] -0.213 | [7] -0.137 | [10] -0.191 | [11] 0.026 | [13] 0.097 | [14] 0.061 | [15] -0.257 | [16] 0.044 | [17] -0.12 | [18] -0.103 | [19] 0.06 | [20] 0.041

FEN1 (UniProt P39748)
UniProt P39748, sequence (P39748 whole entry, looked up): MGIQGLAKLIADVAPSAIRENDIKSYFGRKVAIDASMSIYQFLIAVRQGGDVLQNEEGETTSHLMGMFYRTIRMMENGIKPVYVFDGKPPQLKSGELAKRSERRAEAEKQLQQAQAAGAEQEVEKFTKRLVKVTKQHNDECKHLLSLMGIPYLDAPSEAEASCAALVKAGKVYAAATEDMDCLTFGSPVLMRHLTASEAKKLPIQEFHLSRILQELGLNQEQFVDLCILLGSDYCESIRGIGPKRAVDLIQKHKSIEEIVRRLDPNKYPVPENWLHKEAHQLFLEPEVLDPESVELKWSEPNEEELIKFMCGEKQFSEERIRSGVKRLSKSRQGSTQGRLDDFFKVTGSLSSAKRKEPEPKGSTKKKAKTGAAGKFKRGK
inactive: [1] 0.02 | [2] 0.23 | [3] -0.149 | [4] 0.053 | [6] -0.05 | [7] 0.16 | [8] 0.164 | [9] -0.274 | [10] 0.314 | [11] -0.022 | [12] -0.154 | [13] -0.28 | [14] -0.157 | [15] 0.034 | [16] 0.246 | [17] 0.111 | [18] -0.1 | [19] -0.129 | [20] 0.035

Reference: the supplement of paper PMC10849652
